The record followed here is PubChem BioAssay (NCI).

Among the test systems are DU-145 prostate; K-562 leukemia; MALME-3M melanoma; MDA-MB-231 breast; RXF 393 renal; SF-268 CNS; SF-295 CNS; SF-539 CNS; UACC-257 melanoma; M14 melanoma; HCT-15 colon; HT29 colon; SNB-75 CNS; SNB-19 CNS; U251 CNS; PC-3 prostate; UACC-62 melanoma; LOX IMVI melanoma; SK-MEL-28 melanoma; SK-MEL-5 melanoma.
What all share (test): NCI-60 one-dose screen, 48 h (100 = growth as untreated, 0 = no growth, -100 = all killed)
Holding throughout (conditions): 10 µM unless noted

Structures are written as SMILES. Compounds without any hit were thinned out: in the full panel of roughly 83,000, 20% have a hit.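 Results are percent growth after 48 hours of single-concentration exposure. 100 means growth as in untreated cells, lower positive values show inhibition; negative values down to -100 show cell death.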 A number with no mark means an inactive call. The source made the active and inactive calls. The calls were made as follows: active = growth percent below 10; inactive = the rest.

Turning to `COc1ccc(/C=C/C(=O)/C=C(/C=C/c2ccc(OC)c(OC)c2OC)OB(F)F)c(OC)c1OC`, the growth in the assay with DU-145 prostate was 42.9%; with K-562 leukemia it was 9.46% (active); with MALME-3M melanoma it was 16.4%; in the assay with MDA-MB-231 breast it was 7.37% (active); in the assay with RXF 393 renal, 6.5% (active); with SF-268 CNS it was 31.9%. The growth was 56.4% in the assay on SF-295 CNS; 32.9% in the assay with SF-539 CNS; 37% in the assay with UACC-257 melanoma; 19.1% with M14 melanoma; 9.58% (active) in the assay on HCT-15 colon; 13.9% in the assay with HT29 colon. The growth in the assay on SNB-75 CNS is 94.5%; in the assay on SNB-19 CNS, 57.1%; in the assay on U251 CNS, 4.99% (active); in the assay on PC-3 prostate, 29.1%; in the assay with UACC-62 melanoma, 35.4%; in the assay with LOX IMVI melanoma, -5.79% (active). The growth with SK-MEL-28 melanoma is 41%.

`COc1ccc(Cl)cc1NC(=O)c1cc2c([nH]1)-c1nc(N)sc1CCC2`: the growth was 101% in the assay with DU-145 prostate; 74.7% in the assay with K-562 leukemia; 101% with MALME-3M melanoma; 105% in the assay with MDA-MB-231 breast; 114% in the assay on RXF 393 renal; 98.2% in the assay on SF-268 CNS. For the same compound, the growth in the assay on SF-295 CNS was 106%; in the assay with SF-539 CNS it was 99.4%; in the assay on UACC-257 melanoma, 91%; in the assay on M14 melanoma, 97.6%; in the assay on HCT-15 colon, 97.7%; in the assay with HT29 colon, 83.2%. The growth in the assay with SNB-75 CNS was 105%; in the assay on SNB-19 CNS it was 112%; with U251 CNS it was 101%; in the assay with PC-3 prostate, 97.8%; in the assay on SK-MEL-5 melanoma, 101%; in the assay on UACC-62 melanoma, 93.1%. Moreover, the growth with LOX IMVI melanoma is 91.7%; in the assay with SK-MEL-28 melanoma, 103%.

For the compound `CC(C)Cn1cnc2c3ccccc3nc(NCn3nc(-c4cc(Cl)cc(Cl)c4Cl)oc3=S)c21`, the growth is 115% in the assay with DU-145 prostate; 59.6% in the assay with K-562 leukemia; 116% with MALME-3M melanoma; 82.9% in the assay with MDA-MB-231 breast; 95% with RXF 393 renal; 110% in the assay with SF-268 CNS. The growth in the assay with SF-295 CNS is 100%; in the assay with SF-539 CNS it was 94.7%; with UACC-257 melanoma, 99.4%; in the assay on M14 melanoma, 79.9%; in the assay with HCT-15 colon, 106%; with HT29 colon it was 98.5%. Further, the growth in the assay with SNB-75 CNS is 90%; in the assay with SNB-19 CNS, 111%; in the assay on U251 CNS, 99%; in the assay on PC-3 prostate it was 86.2%; in the assay on SK-MEL-5 melanoma it was 85.3%; with UACC-62 melanoma, 90.1%. The growth is 86.7% with LOX IMVI melanoma and 110% in the assay on SK-MEL-28 melanoma.

With `C=C1C(=O)O[C@H]2[C@H]1CC/C(COC(=O)n1ccnc1C)=C\CC[C@@]1(C)O[C@@H]21`, the growth in the assay with DU-145 prostate is 93.2%; in the assay on K-562 leukemia it was 95.4%; with MALME-3M melanoma, 92.6%; with MDA-MB-231 breast, 106%; in the assay with RXF 393 renal it was 96.2%; in the assay on SF-268 CNS, 101%. Also, the growth with SF-295 CNS was 104%; with SF-539 CNS, 101%; with UACC-257 melanoma, 75.1%; in the assay on M14 melanoma it was 91%; in the assay on HCT-15 colon it was 93.6%; in the assay on HT29 colon it was 95.4%. The growth in the assay with SNB-75 CNS is 93.2%; in the assay with SNB-19 CNS it was 95.3%; with U251 CNS it was 95.1%; in the assay on PC-3 prostate, 97.2%; in the assay on UACC-62 melanoma it was 98.6%; in the assay with LOX IMVI melanoma it was 95%. For the same compound, the growth in the assay with SK-MEL-28 melanoma is 100%.

As for `CC(=O)Oc1ccc(C(OC(C)=O)OC(C)=O)cc1`, the growth with DU-145 prostate is 103%; with K-562 leukemia, 89.6%; in the assay on MALME-3M melanoma it was 105%; in the assay on MDA-MB-231 breast, 114%; in the assay with RXF 393 renal it was 115%; in the assay with SF-268 CNS, 93.3%. Further, the growth in the assay on SF-295 CNS is 99.1%; with SF-539 CNS, 99.7%; with UACC-257 melanoma it was 107%; in the assay on M14 melanoma, 99.3%; in the assay on HCT-15 colon, 102%; in the assay with HT29 colon it was 99.8%. Moreover, the growth was 106% with SNB-75 CNS; 104% in the assay on SNB-19 CNS; 106% in the assay with U251 CNS; 104% in the assay with PC-3 prostate; 101% in the assay with UACC-62 melanoma; 99.2% in the assay with LOX IMVI melanoma. In addition, in the assay on SK-MEL-28 melanoma, the growth was 107%.

As to `[2H]c1nc(Nc2ncc(F)c(-c3cc(F)c4nc(C)n(C(C)C)c4c3)n2)c([2H])c([2H])c1CN1CCN(CC)CC1`, the growth in the assay on DU-145 prostate was 59%; in the assay on K-562 leukemia, -15.9% (active); in the assay with MALME-3M melanoma, 85.9%; in the assay on MDA-MB-231 breast it was 55.5%; with RXF 393 renal, -8% (active); in the assay with SF-268 CNS, 54%. In addition, the growth in the assay with SF-295 CNS was 59.2%; in the assay with SF-539 CNS it was 67.2%; with UACC-257 melanoma, 72.3%; in the assay with M14 melanoma it was 46.3%; in the assay on HCT-15 colon, 33.2%; in the assay with HT29 colon it was 31.5%. Besides, the growth in the assay with SNB-75 CNS was 26.5%; in the assay on SNB-19 CNS, 61.8%; in the assay on U251 CNS, 46.1%; in the assay with SK-MEL-5 melanoma it was 27.5%; with UACC-62 melanoma, 62.5%; in the assay with LOX IMVI melanoma, 37%. Also, in the assay with SK-MEL-28 melanoma, the growth is 60.5%.

As to `O=C1/C(=C/c2cccc3cnccc23)Cc2cc(F)ccc21`, the growth is 104% in the assay with DU-145 prostate; 96.1% in the assay on K-562 leukemia; 97.9% in the assay on MALME-3M melanoma; 93.4% in the assay with MDA-MB-231 breast; 112% with RXF 393 renal; 98.8% in the assay on SF-268 CNS. Besides, the growth in the assay on SF-295 CNS was 88.4%; in the assay with SF-539 CNS it was 94.1%; with UACC-257 melanoma, 113%; in the assay with M14 melanoma, 87.7%; in the assay with HCT-15 colon, 87.1%; in the assay with HT29 colon it was 94.6%. Further, the growth with SNB-75 CNS is 107%; with SNB-19 CNS, 102%; with PC-3 prostate it was 79.2%; in the assay with SK-MEL-5 melanoma, 89.9%; in the assay on UACC-62 melanoma it was 86.3%; with LOX IMVI melanoma it was 93%. Further, the growth in the assay on SK-MEL-28 melanoma is 109%.

As for `CC(C)NCC(O)COc1ccc(CC(N)=O)cc1` (centres undefined), the growth is 109% in the assay on DU-145 prostate; 96.6% in the assay with K-562 leukemia; 98.4% with MALME-3M melanoma; 103% with MDA-MB-231 breast; 111% in the assay on RXF 393 renal; 112% in the assay with SF-268 CNS. Besides, the growth is 95.8% in the assay on SF-295 CNS; 109% in the assay with SF-539 CNS; 104% with UACC-257 melanoma; 98.3% in the assay with M14 melanoma; 99.3% in the assay with HCT-15 colon; 103% with HT29 colon. Further, the growth in the assay with SNB-75 CNS is 99%; with SNB-19 CNS, 106%; in the assay with U251 CNS it was 101%; in the assay on SK-MEL-5 melanoma, 94.9%; in the assay on UACC-62 melanoma it was 107%; in the assay with LOX IMVI melanoma, 98.1%. Also, the growth with SK-MEL-28 melanoma is 103%.
